High-throughput results deposited in PubChem BioAssay by Sanford-Burnham Center for Chemical Genomics.
Only some compounds are listed: those with a hit (about 3.2% of all), similar ones and a draw of the others.
CRFBP-R2 block – blocks CRF-induced signaling of the CRF-BP/CRF-R2 complex; HEK293 CRF-R2/CRF-BP, CRF-induced calcium fluorescence; inhibition, % at 11.8 µM; 350,000 tested, 0.59% active; AID 588475;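 active = inhibition of the ligand-induced calcium signal above about 50% at the single tested concentration, limit read from the data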
CRFR2-BP ag – agonists of human CRF-binding protein/CRF-R2 receptor complex; HEK293 CRF-R2/CRF-BP, calcium dye fluorescence (FLIPR); percent of saturating CRF peptide response; activation, % at 13.2 µM; 350,000 tested, 0.46% active;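 active = activation of at least 50%, plus an integration ratio under a set limit after plate pattern correction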
aDG glyco act – alpha-DG glycosylation activation; Pro5-aDG cells, alpha-DG glycosylation AlphaScreen (IIH6); 0% Pro5, 100% B10-LARGE cell signal; activation, % at 10 µM; 360,000 tested, 0.22% active; AID 624168;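 active = activation of at least 8% versus controls, or a plate z-score of at least 8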;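 note: Pro5 are CHO cells carrying HIG-tagged alpha-DG that lacks glycosylation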
Cardio protect – modulators protecting cardiomyocytes from myocardial damage; protection from H2O2 cell death, % at 20 µM; 360,000 tested, 0.63% active; H9c2 cardiomyocytes, H2O2 injury protection, ATPLite, 2 h;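 active = compounds giving at least 50% protection of heart cells from peroxide-induced death in the single-dose screen, raw or plate-pattern-corrected value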
PfG6PD inh – PfG6PD (Plasmodium falciparum) enzyme inhibition | 350,000 tested, 0.78% active | PfGluPho enzyme, NADPH resazurin-diaphorase fluorescence | inhibition, % at 20 µM;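 active = inhibition reaching at least a set limit at 20 µM in the primary screen, cut at about 59% in these data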
FAS-TE inh – inhibitors of human fatty acid synthase thioesterase domain; P49327; recombinant FAS-TE, OMFH fluorogenic substrate, fluorescence endpoint; inhibition, % at 15 µM; 360,000 tested, 0.67% active; AID 602261;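 active = compounds whose normalised, plate-corrected inhibition of enzyme fluorescence in the single-dose primary screen is 50% or more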
Large screens that a line does not name were inactive.

COc1cccc(C(C2C(=O)CC(C)(C)CC2=O)C2C(=O)CC(C)(C)CC2=O)c1	none
Nc1nonc1-n1nnc(C(=O)N/N=C/c2ccccn2)c1CNc1ccccc1	Cardio protect 50
CCOC(=O)[C@]12CCC=C1N(Cc1cccc3ccccc13)C(=O)[C@H](CC(=O)N1CCN(C(=O)C3CC3)CC1)C2	none (no result: CRFBP-R2 block, CRFR2-BP ag, Cardio protect, PfG6PD inh)
O=C(CCC(=O)Nc1ccc(Br)cc1)N/N=C/c1ccccc1O	none
O=C1NC(=S)S/C1=C/c1ccc(N2CCOCC2)o1	CRFR2-BP ag 52
CCN(CC(=O)Nc1c(F)cccc1F)C(=O)CCSc1ccc(F)cc1	none
O=C(c1ccc(N2CCNCC2)cc1)c1cccnc1	CRFBP-R2 block 61.8
COc1cc(/C=C/C(=O)c2ccc3c(c2)OCCO3)cc(Br)c1OCC(=O)N(C)C	none
COc1cc(CCNc2ccc3nnc(-c4ccccc4)n3n2)cc(OC)c1OC	Cardio protect 56
COC(=O)CCCC1=CC2=C(c3ccccc3)C(=O)C(C)(OC(=O)C3CCCC3)C(=O)C2=CN1CCc1ccccn1 (stereo unspecified)	CRFBP-R2 block 57
O=C(CN1C(=O)c2cccnc2Oc2ccc(Cl)cc21)Nc1ccccc1F	none
Cc1nn(-c2cccc([N+](=O)[O-])c2)c(N)c1-c1ccccc1	CRFBP-R2 block 57
CCc1ccc(Nc2ncc3c(n2)CC(C)(C)CC3=O)cc1	none
O=S1(=O)N[C@@H](c2ccccc2)COc2cc(Br)ccc21	none
CCOc1ccc(NS(=O)(=O)c2cc(NC(=O)c3ccc(C)cc3)ccc2Cl)cc1	none
CC(=O)Nc1cc(C(N)=O)c(Cl)cc1Cl	CRFBP-R2 block 72
CCOC(=O)C1=C(C)N=c2s/c(=C\c3ccncc3)c(=O)n2C1c1ccc2c(c1)OCO2 (stereo unspecified)	Cardio protect 55
C=CCn1c(=S)sc2c(=O)[nH]cnc21	none
CC(=O)OCCn1c2nc(=O)[nH]c(=O)c-2nc2cc(C)c(C)cc21	CRFR2-BP ag 203.2
COc1ccc(C2N=C(N)N=C(N)N2c2ccccc2OC)cc1OC (stereo unspecified)	none
C[C@H](CO)N1C[C@H](C)[C@@H](CN(C)S(=O)(=O)c2cccs2)Oc2c(NS(=O)(=O)c3ccccc3)cccc2C1=O	none
Oc1ccc2nnc3c(Br)cnn3c2c1	CRFR2-BP ag 146
Brc1cccc(C=Nc2cccc3ncccc23)c1	none
Cc1nc2c(C(=O)NCCC(C)C)c[nH]n2c(=O)c1Cl	none
Cc1cc(C)c(S(=O)(=O)/N=C2/C=C(Sc3ncn[nH]3)C(=O)c3ccccc32)cc1C	PfG6PD inh 109
COc1cc(Cl)c(S(=O)(=O)N2CCCC2)cc1Cl	none
CCCSc1cc(NCCOC(C)=O)c([N+](=O)[O-])c2nonc12	none
O=[N+]([O-])c1ccc(N/N=C/c2sc(N3CCOCC3)nc2-c2ccccc2)c(S(=O)(=O)Nc2ccc(Cl)cc2)c1	CRFR2-BP ag 83
Cc1nn(-c2ccccc2)c(C)c1/C=N/NC(=O)c1cc(C(C)(C)C)[nH]n1	Cardio protect 54.2
CN(C)c1ccc(C(=O)c2ccc(O)cc2O)cc1	none
COCCCn1c(N)c(-c2nc3ccccc3n2C)c2nc3ccccc3nc21	CRFR2-BP ag 92
COC(=O)CN1C(=O)Nc2ccc(Br)cc2C1c1ccccc1 (stereo unspecified)	none
O=C(O)CN1C(c2ccccc2O)Nc2ccc(Br)cc2C1c1ccccc1 (stereo unspecified)	CRFBP-R2 block 63.3
O=C(NCC1CCCO1)C1CCCN1C(=O)NC1CCCCC1 (stereo unspecified)	CRFBP-R2 block 53
CC1(C(=O)NC(=S)NNC(=O)c2ccncc2)CCCCC1	CRFR2-BP ag 81
Cc1ccccc1-c1csc(C(O)c2ccc(F)c(F)c2)n1 (stereo unspecified)	none (no result: CRFBP-R2 block, CRFR2-BP ag, PfG6PD inh)
CCOC(=O)C1=NN(C(=O)c2ccc(OC)cc2)C(O)(c2ccc(Cl)cc2)C1 (stereo unspecified)	CRFR2-BP ag 80
COc1ccc(N2CCN(C(=O)CSc3nnc(C4CC4)n3C3CC3)CC2)cc1	none
CCc1nc(N2CCN(C(=O)CCCl)CC2)c2c3c(sc2n1)CCCC3	none
COc1ccc(CC(=O)N/N=C(\C)c2ccc(Br)s2)cc1	CRFBP-R2 block 83
Cc1cccc(-c2cc3nc4c(c(N5CCC6(CC5)OCCO6)n3n2)CCCC4)c1	none
Cc1ccc(-c2cc(C(=O)N/N=C/c3c(C)nn(-c4ccccc4)c3C)n[nH]2)s1	Cardio protect 72.5
COCc1ccc(CN2CCCCC2C(=O)Nc2ccc(Oc3ccccc3)nc2)o1 (stereo unspecified)	none
CCOC(=O)c1c(CSc2ccccc2)n(C)c2ccc(O)cc12	none
CNc1c2cccc(C)c2nc2c(C(=O)NCCN(C)C)cccc12	CRFR2-BP ag 54
Nc1nnnn1/N=C/c1cc(Cl)cc(Cl)c1O	CRFR2-BP ag 138.4
Cc1c(OCC(=O)NCCCN2CCOCC2)ccc2c3c(c(=O)oc12)CCCC3	none
CCc1cc(C(=O)N2CCCC(Nc3ccc(F)c(F)c3)C2)n(C)n1 (stereo unspecified)	none
COCCNC(=O)C1(C)CCCN(C(=O)c2ccc3c(c2)CCO3)C1 (stereo unspecified)	none (no result: CRFBP-R2 block, CRFR2-BP ag, PfG6PD inh)
Cc1ccc(C(=O)C=Cc2cccc(C)c2)cc1	CRFBP-R2 block 59
O=C(NN1C(=O)/C(=C\c2cccnc2)SC1=S)C(c1ccccc1)c1ccccc1	Cardio protect 60
COC(=O)c1ccccc1NC(=O)c1nc2nc(C)cc(C)n2n1	Cardio protect 61
Cc1ccc(O)c(C(=O)c2cc(C#N)c(=O)n(-c3nccs3)c2)c1	CRFR2-BP ag 165.9
Cc1ccc(-c2n[nH]c(=O)c3ccccc23)cc1S(=O)(=O)NCCN1CCOCC1	Cardio protect 48.8
CC(=O)c1cc2cccc(OC3(C)CCN(Cc4ccc(-c5ccccn5)cc4)C3)c2o1 (stereo unspecified)	none (no result: CRFBP-R2 block, CRFR2-BP ag, PfG6PD inh)
CCCC(=NCC(=O)O)C1=C(O)C(C(=O)OC)C(C)(C)CC1=O (stereo unspecified)	CRFBP-R2 block 61
Cc1ccc(C)c(NC(=O)c2ccc(S(=O)(=O)C(F)F)cc2)c1	none
O=C(NCCNc1ccc([N+](=O)[O-])cc1)c1cccs1	none
CC(C)C[C@@]12C(=O)N(c3cccc(F)c3)C(=O)N1[C@H](c1ccc(F)cc1)[C@@H]1C(=O)N(C3CCCCC3)C(=O)[C@@H]12	FAS-TE inh 82.5
O=C(c1cc(-c2ccncc2)nc2ccc(Cl)cc12)N1CCN(Cc2ccc3c(c2)OCO3)CC1	none
Cc1ccc2c(c1)C(=O)N1[C@H]3c4ccccc4OC[C@@H]3[C@H](c3ccccc3)[C@]1(C)C(=O)N2	FAS-TE inh 71
COc1cc(-c2n[nH]c(=S)n2/N=C/c2cccn2C)cc(OC)c1OC	CRFR2-BP ag 104
